Bioassay records as filed in PubChem.
Sampled rows, rich in hits. Any-hit rate of the full collection: about 0.19%.
Bfl-1 Bim block – disrupts Bim binding to human Bfl-1; Q16548; actives 0.12% (n = 190,000); inhibition, % at 10 µM; Bead-based flow cytometry, Bim-Bfl-1 binding inhibition;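 further: 0% = wells without compound plus tracer and 100% = blocker peptide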
Target sequence (Q16548 whole entry, looked up): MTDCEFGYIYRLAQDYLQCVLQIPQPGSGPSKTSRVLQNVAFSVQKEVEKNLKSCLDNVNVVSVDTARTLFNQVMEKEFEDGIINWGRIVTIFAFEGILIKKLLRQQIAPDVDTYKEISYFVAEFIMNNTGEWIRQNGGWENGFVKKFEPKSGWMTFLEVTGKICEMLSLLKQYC
Bcl-W Bim block – human Bim-Bcl-W interaction inhibition | Q92843 | bead-based flow cytometry, Bim peptide-Bcl-W binding | inhibition, % at 10 µM | actives 0.02% (n = 190,000);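 further: 0% = bound tracer without compound and 100% = peptide blocker; higher means less fluorescent Bim peptide bound to Bcl-W beads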
Bcl-2 Bim block – disrupts Bim peptide binding to human Bcl-2; Bead-based flow cytometry, Bim peptide-Bcl-2 binding; actives 0.06% (n = 190,000); inhibition, % at 10 µM; P10415; in the data active means inhibition above about 40%;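 further: 0% = no compound wells with probe peptide and 100% = reference peptide inhibitor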
Bim-Bcl-XL – human Bim-Bcl-XL interaction inhibition | Q07817 | Bim peptide-Bcl-XL binding, bead flow cytometry, fluorescence | inhibition, % at 10 µM | actives 0.04% (n = 190,000) | AID 1007
Bim-Bcl-B – human Bim-Bcl-B interaction inhibition. Q9HD36. bead-based flow cytometry, Bim peptide-Bcl-B binding. inhibition, % at 10 µM. actives 0.073% (n = 190,000);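 further: 0% = tracer peptide without compound and 100% = reference inhibitor peptide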
Bim-Bcl-XL DR – Bim-Bcl-XL interaction regulation, dose confirmation. bead-based flow cytometry, Bim-Bcl-XL binding. shares compounds with Bfl-1 Bim block. 40 tested, under 10 active. inhibition of binding at 100 µM; call rule not given here
The depositor's hits bear a star; . = no result given. Unless noted, no stated cut-off is given here; in the data, active means inhibition above about 40%.

SMILES | Bfl-1 Bim block | Bcl-W Bim block | Bcl-2 Bim block | Bim-Bcl-XL | Bim-Bcl-B | others
O=C1NC(=O)C2(Cc3c(nc4ccccn4c3=O)N3CCCCCC32)C(=O)N1Cc1ccccc1 (stereo not given) | -1 | 0 | 4 | -4 | 59* | Bim-Bcl-XL DR=3.8
O=c1[nH]c(=S)n(Cc2ccc(F)cc2)c(O)c1C=NCc1cccnc1 | -3 | -6 | -4 | -6 | -4
COc1ccc(C2CN(C)CC2C(=O)c2ccc(F)cc2)cc1Cl (stereo not given) | 59* | 2 | 81* | 4 | 77*
CN1CC(C(=O)c2ccc(F)cc2)C(c2c(F)cccc2Cl)C1 (stereo not given) | 5 | 5 | 0 | 7 | 0
Cc1ccc2c(c1)C1CN(C)CCC1N2C(=O)Nc1cccc(Cl)c1 (stereo not given) | . | 16 | 85* | 19 | .
N=C1c2ccccc2CN1c1ncccn1 | -4 | -3 | -2 | -2 | -2
COC(=O)C1C2c3ccccc3OC1(C)N=c1s/c(=C/c3cnn(C)c3C)c(=O)n12 (stereo not given) | 11 | 19 | 27 | 18 | 73*
Cc1ccc2c(c1)C1CN(C)CCC1N2C(=S)Nc1cccnc1 (stereo not given) | -4 | -1 | -3 | -2 | -7
CCCc1nc2ccc(Br)cc2c(=O)n1-c1ccc([N+](=O)[O-])c(C(F)(F)F)c1 | -11 | -4 | -7 | -11 | -11
Cc1ccc(-c2nc(N3CCOCC3)s[n+]2-c2ccccc2)cc1 | 53* | 4 | 13 | 11 | -42
